# Data from PubChem BioAssay (Tox21).
# Where “and” joins values, the source holds several entries; their conditions need not be identical. Equal entries are not always repeated. Inconclusive results are not listed. Where a call stands in place of a potency, no number is given. Calls of active or inactive are those of the source. The call rests on the fitted dose curve; in most records, active means well fitted cell-killing curve with a large enough effect in the repeat runs; inconclusive means weak or mixed curves, or effect the other way; inactive means no such curve, though single readings can be large or run the other way.
# Experiment: qHTS assay to identify small molecule antagonists of the thyroid receptor (TR) signaling pathway - cell viability counter screen (AID 743064); further: nearly all actives have a fitted effect of over 50% in size
# Conditions: GH3.TRE-Luc viability, CellTiter-Fluor, 24 h; series mostly up to 70.3 µM
# Description: National Center for Advancing Translational Sciences [NCATS]
# NIH Chemical Genomics Center [NCGC]
# U.S. Environmental Protection Agency [EPA]
# National Institutes of Environmental Health Sciences [NIEHS]
# National Toxicology Program [NTP]
# U.S. Food and Drug Administration [FDA]
# Thyroid receptor (TR), a nuclear hormone receptor, plays an important role in development, proliferation, differentiation, metabolism, brain function, and cardiovascular system. […] To profile the Tox21 10K compound library in TR signaling, a cell-based GH3-TRE-Luc assay (GH3.TRE-Luc cell line, developed by the laboratory of Dr. Albertinka J. Murk, Wageningen University) was used to measure the inhibition of TR. GH3 (rat pituitary tumor) cells stably expressing a TR activity sensor consisting of two TR response elements and a luciferase reporter gene. The cytotoxicity of the Tox21 compound library against the GH3.TRE-Luc cell line was tested in parallel by measuring the cell viability using CellTiter-Fluor assay (Promega, Madison, WI) in the same wells.
# Tox21 Assay Protocol Summary:
# GH3.TRE-Luc cells were dispensed at 1500 cells/4 uL/well into 1536-well white solid bottom plates using a Multidrop Combi dispenser (Thermo Fisher Scientific Inc., Waltham, MA). After the assay plates were incubated at 37 C for 4 hours, 23 nL of library compound or DMSO controls was transferred to the assay plates by a pintool station (Kalypsys, San Diego, CA), followed by addition of 1 ul of T3 (1 nM, final concentration in the wells) to stimulate TR transactivation. The assay plates were incubated at 37 C for 23.5 h, and then 1 uL of CellTiter-Fluor reagent (Promega, Madision, WI) of measuring cytotoxicity was added to each well using a Bioraptr Flying Reagent Dispenser (FRD) workstation (Beckman Coulter, Indianapolis, IN, USA). The plates were incubated at 37C and 5% CO2 for additional 30 min, and fluorescence intensity was measured by a ViewLux plate reader (PerkinElmer, Shelton, CT).
# Potency means the concentration at half of the fitted maximal effect.
row,SMILES,Potency
1,CN(C)CCN(Cc1ccccc1)c1ccccn1,inactive
2,CCC(C)c1cc(C(C)(C)C)c(O)c(C(C)(C)C)c1 (stereo not given),inactive
3,CN1CCC(=C2c3ccccc3Sc3ccccc32)CC1,5.96 µM (active)
4,O=C(OCCCCCCOC(=O)c1ccccc1)c1ccccc1,inactive
5,Cc1ncc(CO)c(C=O)c1O,inactive
6,N=c1ccn2c(n1)O[C@H]1[C@H](O)[C@@H](CO)O[C@H]12,0.531 µM (active)
7,C=C(C)C(=O)OCCO,inactive
8,CC1OC(=O)C(C)OC1=O (stereo not given),inactive
9,C/C=C/C=C/CO,inactive
10,CCc1c(C(=O)NN2CCCCC2)nn(-c2ccc(Cl)cc2Cl)c1-c1ccc(Br)cc1,15.4 µM (active)
11,Cc1ccc(N=Nc2c(O)c(C(=O)O)cc3ccccc23)c(S(=O)(=O)O)c1,26.5 µM (active)
12,O=C(O)c1ccc(S(=O)(=O)O)cc1C(=O)O,inactive
13,O=[N+]([O-])c1ccc2[nH]ncc2c1,inactive
14,CCCn1cnc2c1c(=O)n(CCCCC(C)=O)c(=O)n2C,inactive
15,COc1ccnc(CS(=O)c2nc3ccc(OC(F)F)cc3[nH]2)c1OC (stereo not given),inactive
16,CCN(CC)CCOC(=O)C(c1ccccc1)C1CCCCC1 (stereo not given),26.6 µM (active)
17,CCN(CC)CCNC(=O)c1cc(Br)c(N)cc1OC,inactive
18,O=C1C(O)=C(O)C(=O)C(O)=C1O,inactive
19,CCCCCCCCCCCc1ccccc1,inactive
20,O=C(O)CC(=O)C(=O)O,inactive

row,SMILES,Potency
1,C[C@@H](c1ncncc1F)C(O)(Cn1cncn1)c1ccc(F)cc1F (stereo not given in full),inactive
2,CCOC(=O)c1cccnc1,inactive
3,O=C(OCCc1ccccc1)c1ccccc1,inactive
4,OCCN1CCN(CCCN2c3ccccc3C=Cc3ccccc32)CC1,6.68 µM (active) and 7.5 µM (active)
5,CCCCCCCC#N,inactive
6,O=C(O)c1nc(Cl)c(Cl)c(Cl)c1Cl,inactive
7,CCCCCCCCCCCC(=O)OC[C@@H](O)[C@H]1OC[C@H](OCCO)[C@H]1OCCO,inactive
8,C[N+](C)(C)CCOC(=O)CCC(=O)OCC[N+](C)(C)C,inactive
9,C=C(C)C(=O)OCCOCC,inactive
10,CCOC(=O)COC(=O)c1cc(Oc2ccc(C(F)(F)F)cc2Cl)ccc1[N+](=O)[O-],inactive
11,COC(=O)c1ccc(I)cc1S(=O)(=O)NC(=O)Nc1nc(C)nc(OC)n1,inactive
12,CN1CCC(N(Cc2cccs2)c2ccccc2)CC1,11.9 µM (active)
13,CCCCOC(=O)CCCCCCCC(=O)OCCCC,inactive
14,c1ccc(-c2ccccn2)nc1,inactive
15,CCN(CC)CCOC(=O)C(Cc1cccc2ccccc12)CC1CCCO1 (stereo not given),inactive
16,CNC(=O)CN(CCN(CCN(CC(=O)[O-])CC(=O)NC)CC(=O)[O-])CC(=O)[O-].O.[Gd+3],inactive
17,Cn1c(=O)cc(Oc2ccc(F)cc2F)c2cnc(NCC(C)(C)O)nc21,inactive
18,CCC(CC)Nc1ccc(C)c(C)c1,inactive
19,CCC(C)O (stereo not given),inactive
20,C=C1[C@H]2CC[C@@H]3[C@H]2C(C)(C)CCC[C@]13C,inactive
